Laboratory results: PubChem BioAssay AID925 (National Center for Advancing Translational Sciences (NCATS), 2007)
Values joined by “and” are separate entries in the source; they are usually repeats but may differ in a detail not shown here. Equal entries are not always repeated. About 40 (0.06%) of roughly 65,000 compounds were called active. Calls follow the shape of the dose curve; as a rule, active = well fitted activation curve with a large enough effect; inconclusive = small, poorly fitted or top-dose-only effect; inactive = flat fitted curve, though single readings scatter. The sample as a whole holds a higher share of actives than the screen did.

Test: qHTS Assay for Modulators of Hemoglobin Beta Chain Splicing; also: 0% is about no effect
Conditions: HBB splicing reporter cell assay, EGFP reporter with mutant IVS2-654 intron; Potency: activation; series mostly up to 46.1 µM
Method in brief: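 Compounds were applied for 2 days to HeLa EGFP-654 cells, 500/well in Optimem with 2% FCS. The reporter's EGFP is disrupted by mis-splicing of beta-globin intron IVS2-654. Readout: summed well GFP fluorescence from 488 nm laser scanning; reference was 500 nM antisense […] 654 PNA.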

activation, inactive:
CN/C(=C\[N+](=O)[O-])NCCSCc1csc(CN(C)C)n1, CO[C@H]1COC(=O)C/C=C\[C@H](C)COC(=O)[C@@H](OCc2ccccc2)/C=C\[C@@H]1C 1.62% [at 9.22 µM, normalised to 500 nM splice-correcting PNA], CC(=O)Oc1ccccc1C(=O)Nc1ncc([N+](=O)[O-])s1, COc1ccc(NC(=O)N2CC3(CCN(C(C)=O)CC3)C2)cc1, CC(C)[C@@H](OCc1ccccc1)[C@H](C)/C=N\OC[C@@H](C)[C@H](OCc1ccccc1)C(C)C 4.09% [at 9.22 µM, normalised to 500 nM splice-correcting PNA], CC(C)CN1CCc2nc(-c3ccccc3)c3c(c2C1)COC(C)C3 (configuration not stated) 2% [at 9.22 µM, normalised to 500 nM splice-correcting PNA], CCOC(=O)[C@]1(C(/C=C/c2ccco2)NC(=O)OC)CCCC1=O (some centres not stated) 0.739% [at 9.22 µM, normalised to 500 nM splice-correcting PNA], CC(C)NC(=O)N1CCCC2(CCN(C(=O)c3cccn3C)CC2)C1, COc1ccc(NC(=O)N2CC3(CCN(C(=O)c4cccn4C)CC3)C2)cc1, Oc1ccc2ccccc2c1C=NCc1c(O)ccc2ccccc12 0.869% [at 9.22 µM, normalised to 500 nM splice-correcting PNA], O=C(O)c1nccnc1C(=O)Nc1ccc(Br)cn1, COC(=O)CCCCCN1C(=O)NC(c2ccc(-c3ccccc3)cc2)C(C(=O)OCc2ccccc2)=C1C (configuration not stated), CC[N+](C)(CC)CCC[n+]1c(-c2ccccc2)c2cc(N)ccc2c2ccc(N)cc21, CN(C)C(=O)c1ccc(-c2cncnc2NC2CCNCC2)cc1, COc1ccc2[nH]cc(CCNc3cc(-c4ccccc4CN(C)C)ncn3)c2c1, Cc1ccccc1-c1nc(N(C)Cc2ccco2)c2ccccc2n1, CC(C)[C@@H](CC(=O)N[C@@H]1CCNC[C@H]1C(=O)N[C@H](CC(=O)N[C@@H](CCC(=O)O)CC(=O)O)Cc1ccccc1)NC(=O)C[C@H](CO)NC(=O)[C@@H]1CNCC[C@H]1N, Cc1noc(C)c1-c1nccc(N2CCOCC2)n1, O=C1OCCC=C1[C@@H](O)CCc1ccccc1 3.64% [at 9.22 µM, normalised to 500 nM splice-correcting PNA], CC(C)(O/N=C(\C(=O)N[C@@H]1C(=O)N2C(C(=O)[O-])=C(C[n+]3ccccc3)CS[C@@H]12)c1csc(N)n1)C(=O)O, CO[C@H]1COC(=O)[C@@H](C)NC(=O)C/C=C\[C@@H](C)[C@H](OC)COC(=O)C/C=C\[C@@H]1C 0.0576% [at 9.22 µM, normalised to 500 nM splice-correcting PNA], Cc1c(NC(=O)c2cccnc2)c(=O)n(-c2ccccc2)n1C, CS(=O)(=O)N1CCC2(CC1)CN(c1ccncc1)C2, Cc1cnc(CNc2nc(-c3cccnc3)nc3ccccc23)cn1, O=C(c1csnn1)N1CCC[C@@]2(CCN(Cc3nccs3)C2)C1, Cc1cc(C(=O)O)ccc1[N+](=O)[O-], COC(=O)[C@@H]1CC[C@H](C)[C@@H](c2ccc(C)cc2)N1C(=O)c1ccc(/C=N\O[C@@H](C)c2cn([C@H](CO)Cc3ccccc3)nn2)cc1 0.582% [at 9.22 µM, normalised to 500 nM splice-correcting PNA] and -0.794% [at 9.22 µM, normalised to 500 nM splice-correcting PNA], O=C(c1ccco1)N1CCC[C@@]2(CCN(Cc3nccs3)C2)C1, COc1ccc(-c2nc3cnc(Oc4ccccc4)nc3n(Cc3cccs3)c2=O)cc1, COc1cccc(Cn2c(=O)cnc3cncnc32)c1, Oc1cc2c(cc1O)CN(C(=S)NCCc1ccc(Cl)cc1)CCC2, BrC1C(Br)C(Br)C(Br)C(Br)C1Br (configuration not stated), Clc1ccc(C(c2ccc(Cl)cc2)n2cc[n+](C[C@@H](OCc3ccc(Cl)cc3Cl)c3ccc(Cl)cc3Cl)c2)cc1, O=C(c1cnccn1)N1CCC2(CCN(Cc3cc(C(F)(F)F)cc(C(F)(F)F)c3)CC2)CC1, COc1cc([C@H]2c3cc4c(cc3[C@@H](O[C@@H]3O[C@H]5CO[C@@H](C)O[C@]5(O)C[C@H]3O)[C@@H]3COC(=O)[C@H]23)OCO4)cc(OC)c1O, O=C(Nc1cccc(F)c1)N1CC2(CCN(C(=O)c3cnccn3)CC2)C1, C[C@H]1O[C@@H](CC(=O)O)Cc2c1c(O)c1c(O)cc(-c3cc(=O)c4c(=O)c5c(c(=O)c=4c3=O)C[C@H](CC(=O)O)O[C@@H]5C)c(O)c1c2O 4.76% [at 9.22 µM, normalised to 500 nM splice-correcting PNA]
